A short description of experiment [1]: A CellTox Green Cytotoxicity Assay to monitor cytotoxicity in HepG2 cells - 8 hour (AID 1224890). Further: nearly all actives have a fitted effect of over 45% in size. Further: potency means the concentration at half of the fitted maximal effect. To be noted: CellTox Green fluorescence; series mostly up to 76.8 µM. In short, it runs like this:
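Read-out is fluorescence of a cyanine dye excluded from live cells that stains DNA of dead HepG2 cells, with signal proportional to cytotoxicity. Plates were read at 0, 8, 16, 24, 32 and 40 h after compound addition.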

Experiment [2] can be described thus: qHTS assay to identify small molecule antagonists of the estrogen receptor alpha (ER-alpha) signaling pathway using the BG1 cell line in the presence of 0.1 nM 17-beta-estradiol - cell viability counter screen (AID 1259241). Further: nearly all actives have a fitted effect of over 40% in size. Conditions: VM7Luc4E2 (BG1) viability, CellTiter-Fluor protease, 22 h, 0.1 nM estradiol agonist added; series mostly up to 92.4 µM. The method in brief:
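VM7Luc4E2, 4,000 cells/well, phenol red-free medium + 10% charcoal-stripped FBS; 24 hr plating; cpd + 0.1 nM E2 final, 22 hr 37C/5% CO2; CellTiter-Fluor 30 min, fluorescence.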
(qHTS replaces the single test concentration by a dilution series.)

Experiment [3] can be described thus: qHTS assay to identify small molecule antagonists of the androgen receptor (AR) signaling pathway using the MDA cell line in the presence of 0.5 nM R1881 - cell viability counter screen (AID 1259242). Further: nearly all actives have a fitted effect of over 45% in size. To be noted: MDA-kb2 viability, CellTiter-Fluor protease fluorescence, 16 h; series mostly up to 92.4 µM. In short, it runs like this: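 Counter screen for cytotoxicity run in the same wells as the AR antagonist reporter screen: MDA-kb2 cells were treated 16 hr with test compounds and 0.5 nM R1881, then live-cell protease activity was measured by fluorescence.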

The target in experiment [4] is Androgen receptor (Homo sapiens) (UniProt P10275). The experiment in a line: qHTS assay to identify small molecule antagonists of the androgen receptor (AR) signaling pathway using the MDA cell line in the presence of 0.5 nM R1881 (AID 1259243). Further: nearly all actives have a fitted effect of over 50% in size. Further: potency means the concentration at half of the fitted maximal effect. Conditions: MDA-kb2 MMTV-luciferase, R1881 0.5 nM, 16 h; series mostly up to 92.4 µM. In short, it runs like this:
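Luciferase luminescence is the read-out: compounds are tested for suppressing 0.5 nM R1881-driven MMTV reporter activity in MDA-kb2 cells after 16 hr at 37C.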

Experiment [5] is described as follows: qHTS assay to identify small molecule phospholipidosis (PLD) inducers (AID 1259344; active means well fitted curve in the direction sought with a large enough effect; an effect the other way counts as inactive or inconclusive). Conditions: HepG2 phospholipidosis, LipidTOX Red imaging, 24 h; series mostly up to 38.3 µM. In short, it runs like this: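 HepG2 cells grown on collagen I take up LipidTOX Red while exposed to compound for 24 h; after fixation they are imaged at 20x and pit metrics are extracted.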

A short description of experiment [6]: qHTS assay to identify small molecule HDAC inhibitors (AID 1259364). Further: nearly all actives have a fitted effect of over 45% in size. Further: potency means the concentration at half of the fitted maximal effect. Conditions: HCT-116 HDAC-Glo I/II luminescence, 2 h; series mostly up to 92.4 µM. The method in brief:
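Luminescence from a cell-permeant luminogenic class I/II HDAC substrate reports endogenous deacetylase activity in intact HCT-116 cells treated with compounds for 2 h.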

Experiment [7] can be described thus: qHTS assay to identify small molecule HDAC inhibitors - cell viability counter screen (AID 1259365). Further: nearly all actives have a fitted effect of over 50% in size. Conditions: HCT-116 viability, CellTiter-Glo ATP luminescence, 2 h; series mostly up to 92.4 µM. The method in brief:
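Luminescence from CellTiter-Glo, developed 30min at room temperature, reports viability of wild-type HCT-116 cells treated 2hr with compounds at 37 C and 5% CO2 after overnight plating.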

The nature of experiment [8]: qHTS assay to identify small molecule agonists of the sonic hedgehog signaling (Shh) pathway - cell viability counter screen (AID 1259366). Further: nearly all actives have a fitted effect of over 50% in size. Further: potency means the concentration at half of the fitted maximal effect. Conditions: NIH/3T3 Gli1-Luc viability, CellTiter-Fluor, 24 h; series mostly up to 92.4 µM. The method in brief: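 Cytotoxicity counter screen run in the same wells as the Shh reporter assay. NIH/3T3 cells carrying a Gli1 response element–driven luciferase were treated with DMSO-dissolved compounds for 24hr, and live-cell protease activity was measured with CellTiter-Fluor.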

A short description of experiment [9]: qHTS assay to identify small molecule antagonists of the sonic hedgehog signaling (Shh) pathway - cell viability counter screen (AID 1259367). Further: nearly all actives have a fitted effect of over 55% in size. To be noted: NIH/3T3 Gli1-Luc viability, CellTiter-Fluor, 24 h; series mostly up to 92.4 µM. The method in brief:
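After a 4 hr settling period, 3T3 Gli1-Luc cells were treated with DMSO-dissolved chemicals and conditioned medium, kept 24 hr at 37C in 5% CO2, and assayed for viability by CellTiter-Fluor fluorescence following 1 hr reagent incubation.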

Experiment [10] has as its target Estrogen receptor (Homo sapiens) (UniProt P03372). Description: qHTS assay to identify small molecule antagonists of the estrogen receptor alpha (ER-alpha) signaling pathway using the BG1 cell line in the presence of 0.1 nM 17-beta-estradiol (AID 1259244). Further: nearly all actives have a fitted effect of over 50% in size. Further: potency means the concentration at half of the fitted maximal effect. Conditions: VM7Luc4E2 (BG1) ERE-luciferase, antagonist mode, 0.1 nM E2, 22 h; series mostly up to 92.4 µM. The method in brief: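 Cells: VM7Luc4E2, endogenous ER-alpha, 4x ERE-luc stable. Pre-culture 5 d, phenol red-free, charcoal-stripped FBS. Plated 24 h, compound + E2 0.1 nM final, 22 h 37C/5% CO2. Readout ONE-Glo luminescence.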

Values without a mark were called inactive. Records with an inconclusive call do not appear. Active and inactive are the calls of the source. Unless noted, the call rests on the fitted dose curve; in most records, active means well fitted curve in the direction sought with a large enough effect in the repeat runs; inconclusive means weak or mixed curves; inactive means no such curve, though single readings can be large; an effect the other way counts as inactive or inconclusive.

Among the data in PubChem BioAssay (Tox21) are Potency values, retold here.

Chain of Androgen receptor (Homo sapiens) (P10275 whole entry, looked up): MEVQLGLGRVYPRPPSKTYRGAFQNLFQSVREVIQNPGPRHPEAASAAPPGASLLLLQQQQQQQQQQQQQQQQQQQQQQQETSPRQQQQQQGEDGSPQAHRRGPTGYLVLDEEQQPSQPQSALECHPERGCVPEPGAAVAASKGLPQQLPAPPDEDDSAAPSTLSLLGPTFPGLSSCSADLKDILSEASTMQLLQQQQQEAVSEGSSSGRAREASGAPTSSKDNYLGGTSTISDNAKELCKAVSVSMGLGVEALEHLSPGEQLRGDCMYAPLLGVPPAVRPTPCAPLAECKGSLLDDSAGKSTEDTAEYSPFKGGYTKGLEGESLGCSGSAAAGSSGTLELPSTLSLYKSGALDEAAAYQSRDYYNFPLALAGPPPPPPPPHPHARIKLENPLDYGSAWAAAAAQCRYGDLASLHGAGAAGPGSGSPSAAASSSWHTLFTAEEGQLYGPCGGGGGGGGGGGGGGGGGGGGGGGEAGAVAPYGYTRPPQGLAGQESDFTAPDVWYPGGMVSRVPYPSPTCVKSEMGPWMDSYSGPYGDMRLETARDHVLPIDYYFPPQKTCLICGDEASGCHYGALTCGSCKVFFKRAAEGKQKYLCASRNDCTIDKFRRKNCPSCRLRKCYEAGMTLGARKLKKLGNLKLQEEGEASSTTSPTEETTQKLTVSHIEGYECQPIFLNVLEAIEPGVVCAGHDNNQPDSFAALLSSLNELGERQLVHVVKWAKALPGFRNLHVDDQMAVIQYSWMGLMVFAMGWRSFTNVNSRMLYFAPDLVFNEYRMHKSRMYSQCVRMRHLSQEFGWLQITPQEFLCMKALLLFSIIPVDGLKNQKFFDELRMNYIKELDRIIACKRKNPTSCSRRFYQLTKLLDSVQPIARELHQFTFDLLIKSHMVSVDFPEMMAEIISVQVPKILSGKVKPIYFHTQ
Chain of Estrogen receptor (Homo sapiens) (P03372 whole entry, looked up): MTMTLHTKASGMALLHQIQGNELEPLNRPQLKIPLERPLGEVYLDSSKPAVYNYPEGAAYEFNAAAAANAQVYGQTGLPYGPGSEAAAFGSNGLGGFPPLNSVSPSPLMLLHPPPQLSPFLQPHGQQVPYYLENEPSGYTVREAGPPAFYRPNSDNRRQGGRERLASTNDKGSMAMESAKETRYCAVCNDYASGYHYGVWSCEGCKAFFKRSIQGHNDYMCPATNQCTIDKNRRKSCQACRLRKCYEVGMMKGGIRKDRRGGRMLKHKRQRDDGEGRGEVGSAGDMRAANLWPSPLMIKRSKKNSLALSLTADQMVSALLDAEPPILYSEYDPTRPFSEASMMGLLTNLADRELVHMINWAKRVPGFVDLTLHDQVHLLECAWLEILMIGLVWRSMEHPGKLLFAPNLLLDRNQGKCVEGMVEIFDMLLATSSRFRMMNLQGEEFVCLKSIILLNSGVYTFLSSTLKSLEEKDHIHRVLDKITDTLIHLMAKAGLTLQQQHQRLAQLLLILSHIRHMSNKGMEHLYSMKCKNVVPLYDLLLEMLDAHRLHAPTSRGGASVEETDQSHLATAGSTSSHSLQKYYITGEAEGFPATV

In the case of `CC1=Nc2ccc3ccccc3c2C1(C)C`, the Potency result in experiment [1], in experiment [2] and in [3] was “inactive” in each case. Besides, the Potency in experiment [4] was 19.3 µM (active).
As for `C=CCc1ccccc1OCC(O)CNC(C)C` (stereo unspecified), the Potency entry in [1], in experiment [2], in experiment [3], in experiment [4], in experiment [5] and in experiment [6] was “inactive” each time. For the same compound, the Potency result in [7], in experiment [8] and in [9] was “inactive” in each case.
Consider `C[C@@H](O[C@H]1OCCN(Cc2n[nH]c(=O)[nH]2)[C@H]1c1ccc(F)cc1)c1cc(C(F)(F)F)cc(C(F)(F)F)c1`, for which the Potency in experiment [1] was 16.9 µM (active); in [4], 29.8 µM (active). The Potency result in experiment [2], in [3] and in experiment [6] was “inactive” each time.
On to `COc1ccccc1NC(=O)c1cc2ccccc2cc1O`, for which the Potency entry in experiment [1], in experiment [2], in [3], in experiment [7] and in experiment [9] was “inactive” throughout. Moreover, the Potency in experiment [4] was 30.6 µM (active); in [10] it was 43.3 µM (active); in experiment [6], 24.3 µM (active).
On to `CS(=O)(=O)c1ccc(-c2cn3ccccc3n2)cc1`, for which the Potency entry in experiment [1], in experiment [2], in [3], in experiment [4] and in [8] was “inactive” in each case. In experiment [6], the Potency is 2.11 µM (active).
As to `Cc1cc(O)c(C)c(C)c1O`, the Potency result in experiment [1], in experiment [2], in [3], in experiment [4], in [10] and in experiment [6] was “inactive” throughout. In addition, the Potency entry in experiment [7], in [8] and in [9] was “inactive” each time.
As for `O=C(Cn1ccnc1[N+](=O)[O-])NCCO`, the Potency entry in experiment [1], in [2], in experiment [3], in [4], in experiment [5] and in experiment [7] was “inactive” throughout. The Potency result in experiment [8] and in experiment [9] was “inactive” in each case.
Take `Cc1cc(C)cc(N)c1`: the Potency result in experiment [1], in experiment [2], in experiment [3], in experiment [4], in experiment [8] and in [9] was “inactive” each time.
Consider `O=C1c2ccccc2C(=O)C1c1ccc(Br)cc1`, for which the Potency entry in experiment [1], in [2], in experiment [3], in experiment [4], in [10] and in experiment [5] was “inactive” each time. Besides, the Potency result in experiment [7], in [8] and in experiment [9] was “inactive” throughout. Further, in experiment [6], the Potency was 18.8 µM (active).
As for `O=C1NC(=O)c2cc([N+](=O)[O-])ccc21`, the Potency entry in experiment [1], in [2], in experiment [3], in experiment [4], in experiment [10] and in experiment [6] was “inactive” in each case. For the same compound, the Potency result in experiment [7], in [8] and in experiment [9] was “inactive” throughout.
`C=C1C[C@@]23CC[C@H]4[C@@](C)(CCC[C@@]4(C)C(=O)O[C@@H]4O[C@H](CO)[C@@H](O)[C@H](O)[C@H]4O)[C@@H]2CC[C@]1(O[C@@H]1O[C@H](CO)[C@@H](O)[C@H](O[C@@H]2O[C@H](CO)[C@@H](O)[C@H](O)[C@H]2O)[C@H]1O[C@@H]1O[C@H](CO)[C@@H](O)[C@H](O)[C@H]1O)C3`: the Potency entry in experiment [1], in experiment [2], in experiment [3], in experiment [4], in experiment [10] and in experiment [6] was “inactive” in each case. The Potency entry in experiment [7], in experiment [8] and in experiment [9] was “inactive” each time.
With `C[C@@H](O)[C@H]1C(=O)N2C(C(=O)O)=C([C@H]3CCCO3)S[C@H]12`, the Potency result in experiment [1], in [2], in [3], in experiment [4], in [10] and in [5] was “inactive” in each case. Further, the Potency entry in experiment [6], in [7], in experiment [8] and in experiment [9] was “inactive” throughout.
For `Cc1cscn1`, the Potency result in experiment [1], in experiment [2], in experiment [3], in experiment [4], in experiment [10] and in [6] was “inactive” in each case. Further, the Potency entry in experiment [7], in experiment [8] and in [9] was “inactive” each time.
As for `C/C=C/C=C/C=O`, the Potency result in experiment [1], in experiment [2], in [3], in experiment [4], in experiment [10] and in [6] was “inactive” in each case. Also, the Potency entry in experiment [7], in [8] and in experiment [9] was “inactive” throughout.
For `CCCCCCC(C)(C)C(=O)O`, the Potency result in [1], in [2], in experiment [3], in experiment [4], in [10] and in experiment [6] was “inactive” each time. For the same compound, the Potency entry in [7], in [8] and in experiment [9] was “inactive” in each case.
For the compound `C1COC1`, the Potency result in experiment [1], in experiment [2], in experiment [3], in experiment [4], in experiment [6] and in [7] was “inactive” throughout. Besides, the Potency result in [8] and in experiment [9] was “inactive” each time.
For the compound `O=C=Nc1cccc(C(F)(F)F)c1`, the Potency entry in [1], in experiment [2], in [3], in [4], in experiment [10] and in experiment [6] was “inactive” in each case. Further, the Potency result in experiment [7], in experiment [8] and in experiment [9] was “inactive” throughout.
`CCOc1cccc(-n2cc(C(=O)N3CCN(c4cc(C(=O)O)c5ccccc5c4)CC3)nc2-c2ccc(C)cc2)c1`: the Potency result in experiment [1], in [2], in experiment [3], in experiment [4], in [6] and in [8] was “inactive” in each case. The Potency entry in experiment [9] is “inactive”.
With `CCCCCCCC/C=C\CCCCCCCCCCCC(=O)O`, the Potency result in experiment [1], in experiment [2], in experiment [3], in [4], in experiment [10] and in experiment [8] was “inactive” each time. In addition, the Potency result in experiment [9] is “inactive”.
Regarding `O=C1Cc2ccccc2N1c1c(Cl)cccc1Cl`, the Potency result in experiment [1], in [2], in [3], in [6], in [7] and in experiment [8] was “inactive” each time. In [9], the Potency result is “inactive”. The values for the Potency in [4] and in [10] were 24.3 µM (active) and 61.1 µM (active), respectively.
For `CC/C=C1/OC(=O)c2ccccc21`, the Potency entry in [1], in [2], in experiment [3], in [4], in experiment [6] and in experiment [7] was “inactive” in each case.
Turning to `C=C(C)[C@@H]1CCC2=CCC[C@@H](C)[C@]2(C)C1`, the Potency entry in experiment [1], in [2], in experiment [3], in experiment [10], in experiment [8] and in experiment [9] was “inactive” each time. In addition, the Potency in [4] was 27.3 µM (active).
`C[C@H]1c2cccc(O)c2C(O)=C2C(=O)[C@]3(O)C(O)=C(C(N)=O)C(=O)[C@@H](N(C)C)[C@@H]3[C@@H](O)[C@@H]21`: the Potency entry in [1], in experiment [2], in [3], in experiment [4], in [10] and in experiment [5] was “inactive” throughout. Further, the Potency entry in experiment [6] is “inactive”.
With `CCCCC(CC)CN` (stereo unspecified), the Potency result in [1], in [2], in experiment [3], in [4], in experiment [10] and in experiment [6] was “inactive” throughout. For the same compound, the Potency result in [7], in experiment [8] and in experiment [9] was “inactive” in each case.
For `NC1[C@H]2CN(c3nc4c(cc3F)c(=O)c(C(=O)O)cn4-c3ccc(F)cc3F)C[C@@H]12` (stereo partly specified), the Potency result in experiment [1], in [2], in [3], in experiment [4], in experiment [5] and in [6] was “inactive” in each case. Moreover, the Potency entry in experiment [7] is “inactive”. The Potency in experiment [8] is 21.1 µM (active).
Turning to `COC(=O)[C@H]1[C@H]2C[C@@H]3c4[nH]c5cc(OC)ccc5c4CCN3C[C@H]2C[C@@H](OC(=O)/C=C/c2ccc(O)c(OC)c2)[C@@H]1OC`, in experiment [1], the Potency was 26.8 µM (active). For the same compound, the Potency result in experiment [2], in [3], in experiment [4], in experiment [10], in experiment [6] and in experiment [7] was “inactive” each time. The Potency result in [8] and in [9] was “inactive” each time.
